From PubChem BioAssay (EPA / NIEHS)
Calls of active or inactive are those of the source. How the source made its calls: active means hit-call score of the fitted dose curve at least 0.9, where 1 is the maximum; inactive means score below 0.9.

Columns and labels:
Details in all cases: mRNA level, 48 h; actives raise or lower the signal
[1] = read-out: Forkhead box O1 (FOXO1), FOXO1 (gene 2308); assay: LTEA_HepaRG_FOXO1: Life Technologies and Expression Analysis (LTEA) Assay for Forkhead box O1 (FOXO1) using HepaRG (AID 2283456)
Procedure, shortened: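 Using one lot of HepaRG hepatic cells kept in 0.5% DMSO, the team applied test chemicals in duplicate, half-log dilutions from 100 uM, for 48 h. Expression, normalised to ACTB/GAPDH/POLR2A, was compared with vehicle in either direction.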

[2] = read-out: growth arrest and DNA damage 45 (GADD45A), GADD45A (gene 1647); assay: LTEA_HepaRG_GADD45A: Life Technologies and Expression Analysis (LTEA) Assay for growth arrest and DNA damage 45 (GADD45A) using HepaRG (AID 2283458)
Procedure, shortened: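 Transcript induction or loss, quantified by TaqMan qRT-PCR against three housekeeping genes, is the read-out. HepaRG cells received chemicals for 48 h across eight half-log concentrations from 100 uM in 0.5% DMSO; gain and loss fitted relative to DMSO.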

[3] = read-out: Forkhead box O3 (FOXO3), FOXO3 (gene 2309); assay: LTEA_HepaRG_FOXO3: Life Technologies and Expression Analysis (LTEA) Assay for Forkhead box O3 (FOXO3) using HepaRG (AID 2283459)
Procedure, shortened: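 Gene-expression endpoint: FOXO3 transcript level by qRT-PCR in HepaRG cultures treated 48 h with chemicals up to 100 uM (half-log, 0.5% DMSO vehicle).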

[4] = read-out: ABC Transporter (ABCB1), ABCB1 (gene 5243); assay: LTEA_HepaRG_ABCB1: Life Technologies and Expression Analysis (LTEA) Assay for ABC Transporter (ABCB1) using HepaRG (AID 2283460)
Procedure, shortened: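 Human liver HepaRG line treated 48 h with up to 100 uM compound (eight half-log points, 0.5% DMSO); ABCB1 mRNA change fitted bidirectionally against DMSO controls.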

[5] = read-out: growth arrest and DNA damage 45 (GADD45B), GADD45B (gene 4616); assay: LTEA_HepaRG_GADD45B: Life Technologies and Expression Analysis (LTEA) Assay for growth arrest and DNA damage 45 (GADD45B) using HepaRG (AID 2283461)
Procedure, shortened: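 Human HepaRG monolayers receive chemicals for 48 h at eight half-log concentrations, highest 100 uM, in 0.5% DMSO. Expression is measured by TaqMan qRT-PCR and normalized to ACTB, GAPDH and POLR2A.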

[6] = read-out: ABC Transporter (ABCC3), ABCC3 (gene 8714); assay: LTEA_HepaRG_ABCC3: Life Technologies and Expression Analysis (LTEA) Assay for ABC Transporter (ABCC3) using HepaRG (AID 2283462)
Procedure, shortened: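 Transcriptional change of ABCC3 in HepaRG after 48 h treatment, determined by qRT-PCR normalized to endogenous controls. Concentrations spanned eight half-log steps to 100 uM in 0.5% DMSO.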

[7] = read-out: ABC Transporter (ABCB11), ABCB11 (gene 8647); assay: LTEA_HepaRG_ABCB11: Life Technologies and Expression Analysis (LTEA) Assay for ABC Transporter (ABCB11) using HepaRG (AID 2283463)
Procedure, shortened: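 Using HepaRG cultures held in 0.5% DMSO, chemicals were tested at half-log dilutions from 100 uM for 48 h. Induction or suppression of ABCB11 mRNA, normalized to ACTB, GAPDH and POLR2A, was fitted bidirectionally against vehicle.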

[8] = read-out: ABC Transporter (ABCC2), ABCC2 (gene 1244); assay: LTEA_HepaRG_ABCC2: Life Technologies and Expression Analysis (LTEA) Assay for ABC Transporter (ABCC2) using HepaRG (AID 2283464)
Procedure, shortened: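 After plating and 48 h culture, HepaRG medium is replaced with serum-free induction medium and chemicals are added (8 concentrations, max 100 uM, 0.5% DMSO) for 48 h. Total RNA then undergoes qRT-PCR for ABCC2 with housekeeping normalization.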

[9] = read-out: Broad substrate specificity ATP-binding cassette transporter ABCG2 (Homo sapiens) (UniProt Q9UNQ0); assay: LTEA_HepaRG_ABCG2: Life Technologies and Expression Analysis (LTEA) Assay for ABC Transporter (ABCG2) using HepaRG (AID 2283465)
Procedure, shortened: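 Gene expression of ABCG2 in HepaRG liver cells is quantified by qRT-PCR following 48 h exposure across an eight-point series topping at 100 uM. Values come from bidirectional fitting relative to DMSO vehicle.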

[10] = read-out: Peroxisomal acyl-coenzyme A oxidase 1 (ACOX1) gene, ACOX1 (gene 51); assay: LTEA_HepaRG_ACOX1: Life Technologies and Expression Analysis (LTEA) Assay for Peroxisomal acyl-coenzyme A oxidase 1 (ACOX1) gene using HepaRG (AID 2283467)
Procedure, shortened: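 Human HepaRG hepatic cultures, 48 h treatment with test chemicals up to 100 uM. ACOX1 expression read by qRT-PCR relative to 0.5% DMSO vehicle.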

[11] = read-out: Alkaline Phosphatase, Placental (ALPP) gene, ALPP (gene 250); assay: LTEA_HepaRG_ALPP: Life Technologies and Expression Analysis (LTEA) Assay for Alkaline Phosphatase, Placental (ALPP) gene using HepaRG (AID 2283468);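 on AC50: differentiated human HepaRG liver cells in serum-free induction medium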
Procedure, shortened: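 Using human liver HepaRG cells, chemicals are tested in duplicate over 48 h at half-log concentrations topping at 100 uM; phenobarbital 1 mM serves as induction control. ALPP mRNA change by qRT-PCR, bidirectional fit against vehicle.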

[12] = read-out: Bcl-2 (BAD) gene, BAD (gene 572); assay: LTEA_HepaRG_BAD: Life Technologies and Expression Analysis (LTEA) Assay for Bcl-2 (BAD) gene using HepaRG (AID 2283469)
Procedure, shortened: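 Activity values reflect up- or down-regulation of BAD mRNA in human HepaRG hepatic cells treated 48 h in serum-free medium, with eight-point half-log dosing capped at 100 uM and 0.5% DMSO vehicle.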

[13] = read-out: Bcl-2 (BAX) gene, BAX (gene 581); assay: LTEA_HepaRG_BAX: Life Technologies and Expression Analysis (LTEA) Assay for Bcl-2 (BAX) gene using HepaRG (AID 2283470)
Procedure, shortened: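 Cells were thawed, plated for 48 h, moved to serum-free induction medium and dosed for 48 h (highest concentration 100 uM, half-log steps, 0.5% DMSO). Total RNA was then analysed for BAX expression by qRT-PCR.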

[14] = read-out: adenosine kinase (ADK) gene, ADK (gene 132); assay: LTEA_HepaRG_ADK: Life Technologies and Expression Analysis (LTEA) Assay for adenosine kinase (ADK) gene using HepaRG (AID 2283471)
Procedure, shortened: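 Differentiated HepaRG cells dosed 48 h in serum-free induction medium, 0.5% DMSO vehicle, eight half-log concentrations from 100 uM, in duplicate. ADK mRNA by TaqMan qRT-PCR normalised to ACTB, GAPDH, POLR2A; bidirectional fit versus DMSO.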

[15] = read-out: Alpha-fetoprotein (AFP) gene, AFP (gene 174); assay: LTEA_HepaRG_AFP: Life Technologies and Expression Analysis (LTEA) Assay for Alpha-fetoprotein (AFP) gene using HepaRG (AID 2283472)
Procedure, shortened: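 Chemicals were tested on differentiated HepaRG cells for 48 hours at eight concentrations up to 100 uM, with 0.5% DMSO as vehicle. AFP expression was then quantified by qRT-PCR and analyzed for gain or loss relative to DMSO.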

BCL2L11 (gene 10018) = assay: LTEA_HepaRG_BCL2L11: Life Technologies and Expression Analysis (LTEA) Assay for Bcl-2 (BCL2L11) gene using HepaRG (AID 2283473)
Procedure, shortened: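 Human hepatic HepaRG cultures are treated 48 h with test chemicals (maximum 100 uM, 0.5% DMSO vehicle). Expression of BCL2L11 is measured by qRT-PCR against ACTB, GAPDH and POLR2A, with activity in either direction scored relative to vehicle.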

[16] = read-out: Apolipoprotein A-V (APOA5) gene, APOA5 (gene 116519); assay: LTEA_HepaRG_APOA5: Life Technologies and Expression Analysis (LTEA) Assay for Apolipoprotein A-V (APOA5) gene using HepaRG (AID 2283474)
Procedure, shortened: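 Concentration-response of APOA5 expression in HepaRG: eight half-log doses to 100 uM, 48 h, qRT-PCR normalized to ACTB/GAPDH/POLR2A, bidirectional fitting with 0.5% DMSO as baseline.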

[17] = read-out: Apoptosis regulator Bcl-2 (Homo sapiens) (UniProt P10415); assay: LTEA_HepaRG_BCL2: Life Technologies and Expression Analysis (LTEA) Assay for Bcl-2 gene using HepaRG (AID 2283475)
Procedure, shortened: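 Plated human HepaRG cells are exposed to test chemicals for 48 h across eight concentrations from 100 uM downward in half-log steps (0.5% DMSO). BCL2 expression is then measured by qRT-PCR with housekeeping normalisation and fitted bidirectionally against vehicle.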

[18] = read-out: ATP-citrate lyase (ACLY), ACLY (gene 47); assay: LTEA_HepaRG_ACLY: Life Technologies and Expression Analysis (LTEA) Assay for ATP-citrate lyase (ACLY) using HepaRG (AID 2283466)
Procedure, shortened: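 ACLY expression changes in human HepaRG liver cells are quantified by qRT-PCR after 48 h exposure to test chemicals (maximum 100 uM, half-log steps). Values are fitted in both directions relative to 0.5% DMSO vehicle.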

Measured: AC50

Chain of Broad substrate specificity ATP-binding cassette transporter ABCG2 (Homo sapiens) (Q9UNQ0 whole entry, looked up): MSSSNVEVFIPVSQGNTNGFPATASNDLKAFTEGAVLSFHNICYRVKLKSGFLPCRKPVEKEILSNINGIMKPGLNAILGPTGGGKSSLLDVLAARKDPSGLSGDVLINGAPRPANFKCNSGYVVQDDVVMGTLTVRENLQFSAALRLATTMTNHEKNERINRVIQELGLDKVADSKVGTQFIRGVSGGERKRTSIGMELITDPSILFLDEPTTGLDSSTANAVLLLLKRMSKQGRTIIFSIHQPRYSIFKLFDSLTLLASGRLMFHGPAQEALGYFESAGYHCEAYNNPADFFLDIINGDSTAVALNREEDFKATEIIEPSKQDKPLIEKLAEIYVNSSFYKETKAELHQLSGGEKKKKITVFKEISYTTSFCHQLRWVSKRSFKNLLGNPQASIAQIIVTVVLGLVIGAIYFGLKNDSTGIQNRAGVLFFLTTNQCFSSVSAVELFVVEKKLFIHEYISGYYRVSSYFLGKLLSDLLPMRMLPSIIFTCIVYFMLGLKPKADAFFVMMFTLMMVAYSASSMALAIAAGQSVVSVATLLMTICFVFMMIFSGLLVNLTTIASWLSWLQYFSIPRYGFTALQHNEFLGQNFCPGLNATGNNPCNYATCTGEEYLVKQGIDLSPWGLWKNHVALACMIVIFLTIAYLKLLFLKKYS
Chain of Apoptosis regulator Bcl-2 (Homo sapiens) (P10415 whole entry, looked up): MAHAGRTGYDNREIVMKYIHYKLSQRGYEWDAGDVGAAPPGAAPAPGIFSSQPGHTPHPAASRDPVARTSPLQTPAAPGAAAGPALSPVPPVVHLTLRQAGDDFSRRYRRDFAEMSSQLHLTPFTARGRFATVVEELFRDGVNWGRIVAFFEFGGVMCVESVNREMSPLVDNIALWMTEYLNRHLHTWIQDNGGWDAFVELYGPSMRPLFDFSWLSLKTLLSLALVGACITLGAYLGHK

C=CCCCCCCCCCCCC
not listed: [18]
inactive: all other assays above

NC(=Nc1ccccc1)Nc1ccccc1
active: [15] 70.9 µM
not listed: [18]
inactive: all other assays above

C#CC(O)C(CC)CCCC (stereo not drawn)
not listed: [18]
inactive: all other assays above

CCCC(=O)O
active: [2] 0.0993 µM
not listed: [3]
inactive: all other assays above

COC(=O)CCCC(=O)OC
active: [6] 0.263 µM
not listed: [18]
inactive: all other assays above

C/C=C/c1ccc(OC)cc1
not listed: [18]
inactive: all other assays above

CCCCC(CC)COC(=O)CCCCCCCC(=O)OCC(CC)CCCC (stereo not drawn)
not listed: [18]
inactive: all other assays above

CC(=O)OCC(COC(C)=O)OC(C)=O
not listed: [18]
inactive: all other assays above

OCC(CO)n1cnc(-c2ccc(F)cc2)c1-c1ccnc(Oc2ccccc2)n1
active: [4] 20 µM | [8] 24.7 µM | [9] 16 µM | [15] 28.4 µM
not listed: [18]
inactive: all other assays above

CCCCCCC(C=O)=Cc1ccccc1
not listed: [18]
inactive: all other assays above

CSc1ccc(Oc2ccc(S(N)(=O)=O)cc2CN(C)C)cc1C
active: [6] 81.5 µM | [7] 84.6 µM | [11] 54.5 µM | [15] 75 µM
not listed: [18]
inactive: all other assays above

CC(N)=O
active: [2] 0.256 µM
not listed: [18]
inactive: all other assays above

O=C(O)CC(O)(CC(=O)O)C(=O)O
not listed: [8]
inactive: all other assays above

O=C1c2c(O)cccc2Cc2cccc(O)c21
not listed: [18]
inactive: all other assays above

CCOCCOCCO
not listed: [18]
inactive: all other assays above

C/C=C/C=C/C(=O)O
active: [2] 0.246 µM | BCL2L11 (gene 10018) 0.00162 µM
not listed: [18]
inactive: all other assays above

O=C1CCCCC1
active: [2] 0.0727 µM
not listed: [18]
inactive: all other assays above

CC(C)OC(=O)C(C)(C)Oc1ccc(C(=O)c2ccc(Cl)cc2)cc1
active: [2] 0.0536 µM | [16] 0.0432 µM
not listed: [18]
inactive: all other assays above

COc1ccc(OC(F)(F)F)cc1CN[C@H]1CCCN[C@H]1c1ccccc1
active: [1] 93.8 µM | [3] 76.3 µM | [4] 83.7 µM | [8] 82.9 µM | [10] 64.3 µM | [14] 79.3 µM | [15] 9.61 µM | BCL2L11 (gene 10018) 84.5 µM
not listed: [18]
inactive: all other assays above

CC(C)COC(=O)CCCCC(=O)OCC(C)C
not listed: [18]
inactive: all other assays above

CN(C)C(=O)NC1(c2ccccc2)CCN(CC[C@@]2(c3ccc(F)c(F)c3)CN(C(=O)c3ccccc3)CCO2)CC1
active: [4] 1.86 µM | [6] 47 µM | [7] 1.96 µM | [8] 3.81 µM | [15] 36.8 µM | [16] 29.8 µM
not listed: [18]
inactive: all other assays above
